PubChem BioAssay AID1159580 (chemical genetic matrix, 2015)
“And” between values parts separate entries of the source, which are not always exact repeats. Equal values may be shown once. About 2,000 (36%) of roughly 5,500 compounds were called active. Not shown: some 18% with an inconclusive outcome. Rule as the data show it: active = normalized growth mostly below about 0.91 (no sharp cut-off); inconclusive = no clear call, values can overlap the other calls; inactive = mostly above about 0.92. This is one part of the list.

Experiment: chemical genetic growth profiling, strain panel (AID 1159580);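 also: tested at 20 µM; growth read once vehicle control cultures reached saturation at 30 °C; 1 = growth at the plate median or of vehicle wells; lower values mean less growth of the strain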
Settings: S. cerevisiae deletion strains, growth OD

Measured: normalized growth

N=c1ccn2c(n1)O[C@@H]1C2O[C@H](CO)[C@H]1O (stereo not given in full)
inactive: locus YAL021C, strain ccr4, stronger effect = lower value 1.02 | locus YAL026C, strain drs2, stronger effect = lower value 0.981 | locus YAL030W, strain snc1, stronger effect = lower value 0.987 | locus YBL061C, strain skt5, stronger effect = lower value 0.985 | locus YBR009C, strain hhf1, stronger effect = lower value 0.965 | locus YBR021W, strain FUR4, stronger effect = lower value 1.01 | locus YBR023C, strain chs3, stronger effect = lower value 0.99 | locus YBR171W, strain sec66, stronger effect = lower value 0.988 | locus YBR229C, strain ROT2, stronger effect = lower value 1 | locus YBR231C, strain swc5, stronger effect = lower value 0.98 | locus YBR279W, strain paf1, stronger effect = lower value 0.992 | locus YCL011C, strain gbp2, stronger effect = lower value 0.984 | locus YCL016C, strain dcc1, stronger effect = lower value 0.983 | locus YCL029C, strain bik1, stronger effect = lower value 1.01 | locus YCL061C, strain MRC1, stronger effect = lower value 0.988 | locus YCL069W, strain vba3, stronger effect = lower value 0.991 | locus YCR088W, strain abp1, stronger effect = lower value 0.993 | locus YDL005C, strain med2, stronger effect = lower value 0.992 | locus YDL035C, strain GPR1, stronger effect = lower value 1.01 | locus YDL040C, strain nat1, stronger effect = lower value 0.979 | locus YDL074C, strain BRE1, stronger effect = lower value 1.02 | locus YDL101C, strain DUN1, stronger effect = lower value 1.01 | locus YDL185W, strain tfp1, stronger effect = lower value 1.01 | locus YDL192W, strain arf1, stronger effect = lower value 1.01 | locus YDR001C, strain nth1, stronger effect = lower value 0.982 | locus YDR069C, strain doa4, stronger effect = lower value 0.962 | locus YDR101C, strain arx1, stronger effect = lower value 0.987 | locus YDR137W, strain rgp1, stronger effect = lower value 0.982 | locus YDR159W, strain sac3, stronger effect = lower value 0.939 | locus YDR162C, strain NBP2, stronger effect = lower value 1.01 | locus YDR195W, strain ref2 0.91 | locus YDR297W, strain sur2, stronger effect = lower value 0.996 | locus YDR318W, strain mcm21, stronger effect = lower value 1 | locus YDR334W, strain swr1, stronger effect = lower value 0.985 | locus YDR335W, strain msn5, stronger effect = lower value 0.979 | locus YDR388W, stronger effect = lower value 1.01 | locus YDR392W, strain spt3, stronger effect = lower value 0.83 | locus YDR502C, strain sam2, stronger effect = lower value 1.03 | locus YEL003W, strain gim4, stronger effect = lower value 0.984 | locus YEL037C, strain rad23, stronger effect = lower value 0.991 | locus YEL061C, strain CIN8 (second series), stronger effect = lower value 0.984 | locus YEL061C, strain CIN8, stronger effect = lower value 1.01 | locus YER015W, strain faa2, stronger effect = lower value 0.985 | locus YER016W, strain bim1, stronger effect = lower value 0.982 | locus YER110C, stronger effect = lower value 1.01 | locus YER111C, strain swi4, stronger effect = lower value 0.974 | locus YER155C, strain BEM2 (second series), stronger effect = lower value 0.949 | locus YER155C, strain BEM2, stronger effect = lower value 1 | locus YER167W, strain BCK2, stronger effect = lower value 1.01 | locus YFR010W, strain ubp6, stronger effect = lower value 0.975 | locus YGL078C, strain dbp3, stronger effect = lower value 1.01 | locus YGL086W, strain mad1, stronger effect = lower value 1.01 | locus YGL167C, strain pmr1, stronger effect = lower value 0.984 | locus YGL173C, strain kem1, stronger effect = lower value 0.981 | locus YGL227W, strain vid30, stronger effect = lower value 0.984 | locus YGL240W, strain doc1, stronger effect = lower value 0.959 | locus YGL248W, strain PDE1, stronger effect = lower value 1.01 | locus YGL253W, strain hxk2, stronger effect = lower value 0.981 | locus YGR078C, strain PAC10, stronger effect = lower value 1.01 | locus YGR135W, strain pre9, stronger effect = lower value 1.03 | locus YGR252W, strain gcn5, stronger effect = lower value 0.988 | locus YHR013C, strain ard1, stronger effect = lower value 0.939 | locus YHR027C, strain rpn1, stronger effect = lower value 0.989 | locus YHR030C, strain SLT2, stronger effect = lower value 1.01 and 0.988 | locus YHR079C, strain IRE1 (second series), stronger effect = lower value 1 | locus YHR079C, strain IRE1, stronger effect = lower value 0.985 | locus YHR094C, strain hxt1, stronger effect = lower value 1.01 | locus YHR129C, strain ARP1, stronger effect = lower value 0.997 | locus YHR142W, strain chs7, stronger effect = lower value 1.04 | locus YHR200W, strain rpn10, stronger effect = lower value 1.01 | locus YIL066C, strain RNR3, stronger effect = lower value 1.01 | locus YIL073C, strain SPO22, stronger effect = lower value 1.04 | locus YIL125W, strain kgd1, stronger effect = lower value 1 | locus YIR030C, strain dcg1, stronger effect = lower value 1.02 | locus YJL092W, strain hpr5, stronger effect = lower value 0.982 | locus YJL095W, strain BCK1 (second series), stronger effect = lower value 0.99 | locus YJL095W, strain BCK1, stronger effect = lower value 1.04 and 0.994 | locus YJL115W, strain asf1, stronger effect = lower value 1 | locus YJL129C, strain trk1, stronger effect = lower value 0.999 | locus YJL134W, strain LCB3, stronger effect = lower value 1.01 | locus YJL154C, strain vps35, stronger effect = lower value 0.988 | locus YJL164C, strain tpk1, stronger effect = lower value 1.01 | locus YJL166W, strain qcr8, stronger effect = lower value 0.99 | locus YJL168C, strain set2, stronger effect = lower value 1.01 | locus YJL187C, strain SWE1 (second series), stronger effect = lower value 1.02 | locus YJL187C, strain SWE1, stronger effect = lower value 0.984 | locus YJR043C, strain POL32, stronger effect = lower value 1.01 | locus YJR066W, strain TOR1, stronger effect = lower value 0.908 | locus YKL009W, strain mrt4, stronger effect = lower value 1.02 | locus YKL068W, stronger effect = lower value 1.01 | locus YKL085W, strain MDH1 (second series), stronger effect = lower value 1.02 | locus YKL085W, strain MDH1, stronger effect = lower value 1.02 | locus YKL160W, strain elf1, stronger effect = lower value 1.02 | locus YKL190W, strain CNB1, stronger effect = lower value 1.01 | locus YKR001C, strain vps1, stronger effect = lower value 1 | locus YKR026C, strain gcn3, stronger effect = lower value 0.989 | locus YKR091W, strain srl3, stronger effect = lower value 0.99 | locus YLL001W, strain dnm1, stronger effect = lower value 0.982 | locus YLL026W, stronger effect = lower value 0.987 | locus YLL041C, strain sdh2, stronger effect = lower value 0.992 | locus YLR027C, strain aat2, stronger effect = lower value 0.985 | locus YLR039C, strain RIC1, stronger effect = lower value 1 | locus YLR058C, strain SHM2, stronger effect = lower value 1.01 | locus YLR102C, strain apc9, stronger effect = lower value 1.01 | locus YLR113W, strain HOG1, stronger effect = lower value 0.989 | locus YLR221C, strain rsa3, stronger effect = lower value 1.01 | locus YLR258W, strain gsy2, stronger effect = lower value 0.984 | locus YLR262C, strain YPT6 (second series), stronger effect = lower value 1.01 | locus YLR262C, strain YPT6, stronger effect = lower value 1.02 | locus YLR268W, strain sec22, stronger effect = lower value 1 | locus YLR320W, strain mms22, stronger effect = lower value 0.971 | locus YLR330W, strain CHS5, stronger effect = lower value 1 | locus YLR342W, strain FKS1 (second series), stronger effect = lower value 1.01 | locus YLR342W, strain FKS1, stronger effect = lower value 0.985 | locus YLR357W, strain rsc2, stronger effect = lower value 0.95 | locus YLR370C, strain arc18, stronger effect = lower value 0.991 | locus YLR371W, strain rom2, stronger effect = lower value 1.01 | locus YLR384C, strain iki3, stronger effect = lower value 0.997 | locus YLR418C, strain cdc73, stronger effect = lower value 1.01 | locus YML016C, strain PPZ1, stronger effect = lower value 1.01 | locus YML032C, strain rad52, stronger effect = lower value 1 | locus YML120C, strain ndi1, stronger effect = lower value 1.01 | locus YML124C, strain tub3, stronger effect = lower value 1.01 | locus YMR058W, strain fet3, stronger effect = lower value 0.992 | locus YMR078C, strain ctf18, stronger effect = lower value 1.01 | locus YMR125W, strain sto1, stronger effect = lower value 0.951 | locus YMR129W, stronger effect = lower value 0.997 | locus YMR205C, strain PFK2, stronger effect = lower value 0.957 | locus YMR223W, strain ubp8, stronger effect = lower value 1.02 | locus YMR231W, strain pep5, stronger effect = lower value 0.991 | locus YMR307W, strain GAS1, stronger effect = lower value 1.02 | locus YNL067W, strain RPL9B, stronger effect = lower value 1.03 | locus YNL071W, strain lat1, stronger effect = lower value 0.994 | locus YNL153C, strain GIM3, stronger effect = lower value 1.02 | locus YNL183C, strain NPR1, stronger effect = lower value 0.941 | locus YNL209W, strain ssb2, stronger effect = lower value 1 | locus YNL233W, strain BNI4, stronger effect = lower value 1.01 | locus YNL248C, strain rpa49, stronger effect = lower value 1.01 | locus YNL250W, strain rad50, stronger effect = lower value 1 | locus YNL271C, strain bni1, stronger effect = lower value 1.02 | locus YNL298W, strain CLA4, stronger effect = lower value 1.01 | locus YNL307C, strain MCK1, stronger effect = lower value 1.01 | locus YNL322C, strain KRE1 (second series), stronger effect = lower value 1 | locus YNR049C, strain mso1, stronger effect = lower value 0.986 | locus YNR052C, strain pop2, stronger effect = lower value 1.02 | locus YOL006C, strain TOP1, stronger effect = lower value 1.09 | locus YOL012C, strain htz1 1.21 | locus YOL147C, strain pex11, stronger effect = lower value 1.01 | locus YOR001W, strain rrp6, stronger effect = lower value 1.01 | locus YOR061W, strain CKA2, stronger effect = lower value 1.01 | locus YOR069W, strain VPS5, stronger effect = lower value 1.01 | locus YOR070C, strain gyp1, stronger effect = lower value 0.995 | locus YOR080W, strain dia2, stronger effect = lower value 0.965 | locus YOR083W, strain WHI5, stronger effect = lower value 1.03 | locus YOR106W, strain vam3, stronger effect = lower value 1.02 | locus YOR136W, strain idh2, stronger effect = lower value 1.01 | locus YOR144C, strain elg1, stronger effect = lower value 1 | locus YOR184W, strain ser1, stronger effect = lower value 1.01 | locus YOR231W, strain MKK1, stronger effect = lower value 0.999 | locus YOR265W, strain rbl2, stronger effect = lower value 0.99 | locus YOR270C, strain vph1, stronger effect = lower value 0.983 | locus YOR290C, strain snf2, stronger effect = lower value 0.974 | locus YOR316C, strain cot1, stronger effect = lower value 1.02 | locus YPL051W, strain arl3, stronger effect = lower value 1 | locus YPL055C, strain LGE1, stronger effect = lower value 1.02 | locus YPL078C, strain atp4, stronger effect = lower value 1.01 | locus YPL106C, strain sse1, stronger effect = lower value 0.979 | locus YPL240C, strain hsp82, stronger effect = lower value 0.993 | locus YPL241C, strain CIN2, stronger effect = lower value 1.02 | locus YPL256C, strain CLN2, stronger effect = lower value 1.04 | locus YPR119W, strain clb2, stronger effect = lower value 1 | locus YPR141C, strain kar3, stronger effect = lower value 1.01 | locus YPR163C, strain tif3, stronger effect = lower value 1.01 | locus YPR167C, strain met16, stronger effect = lower value 1 | strain wtn01, stronger effect = lower value 1
